Holding throughout (experiment): NCI-60 one-dose screen, 48 h (100 = growth as untreated, 0 = no growth, -100 = all killed)
Holding throughout (details): 10 µM unless noted

The subject of experiment [1] is HCT-15 colon.
Experiment [2] concerns HT29 colon.
Experiment [3] relates to SNB-75 CNS.
Experiment [4] has as its system SNB-19 CNS.
Experiment [5] concerns U251 CNS.
The subject of experiment [6] is PC-3 prostate.
In experiment [7] the test system is SK-MEL-5 melanoma.
Experiment [8] concerns UACC-62 melanoma.
Experiment [9] relates to LOX IMVI melanoma.
Experiment [10] has as its system SK-MEL-28 melanoma.

Compounds without any hit were thinned out: in the full panel of roughly 83,000, 20% have a hit.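 Treatment: one concentration, 48 hours, 96-well format. Scoring: percent growth, with anything below 10 considered active.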 A number with no mark means an inactive call. Active and inactive are the calls of the source.

As to `CCO/C=N/C1=C(C#N)C(c2ccc(OC)cc2)c2sc3c(CC)cccc3c2O1` (stereo not given), the growth in [1] was 22.4%; in [2], 13.1%; in experiment [3], -0.25% (active); in [4], 37.8%; in experiment [5], 27.3%; in experiment [6], 26.9%. Further, the growth in [7] was 17.6%; in experiment [8], 27.6%; in [9], 26%; in experiment [10], 67.2%.
For the compound `CCCCCc1ccc(S(=O)(=O)Nc2cc(-c3csc(NC(=O)CN4CCN(C)CC4)n3)ccc2N2CCN(C)CC2)cc1`, the growth in experiment [1] was -68.4% (active); in [2] it was -25.3% (active); in experiment [3], 94.7%; in [4], 5.25% (active); in experiment [5] it was -32.9% (active); in experiment [6], 29.6%. Moreover, the growth in experiment [7] was -89.9% (active); in [8], -78.4% (active); in [9], -82.9% (active); in experiment [10], -87.3% (active).
As for `COc1cc(OC)c(/C=C/S(=O)(=O)Cc2ccc(OC)c(NCC(=O)NO)c2)c(OC)c1`, the growth in experiment [1] was 12.9%; in experiment [2], 5.84% (active); in experiment [3] it was 27.6%; in experiment [4] it was 18.5%; in [5], 13.4%; in [6], 22.7%. The growth in [7] was -30.6% (active); in experiment [8] it was 12.4%; in experiment [9], 8.14% (active); in experiment [10], 56.8%.
With `O=C1CC(=O)N2CSCN(C(c3ccccc3)c3nc4ncncc4[nH]3)C2=N1` (stereo not given), the growth was 100% in experiment [1]; 106% in experiment [2]; 99.8% in [3]; 93.8% in [4]; 97.9% in [5]; 98% in experiment [6]. The growth is 105% in experiment [7], 97% in experiment [8], 108% in experiment [9] and 117% in [10].
In the case of `Nc1nc(-c2cccc([N+](=O)[O-])c2)c(N=Nc2ccc(Br)cc2)s1`, the growth is 0.133% (active) in experiment [1]; 30.1% in [2]; -27.9% (active) in [3]; 29.9% in experiment [4]; -89.3% (active) in experiment [5]; 2.83% (active) in [6]. Besides, the growth in experiment [7] is -38.5% (active); in experiment [8] it was -37.8% (active); in experiment [9], -84% (active); in experiment [10], 4.69% (active).
Regarding `C=CCn1c(SCC(=O)Nc2ccc(C(=O)/C=C/c3cccc([N+](=O)[O-])c3)cc2)nnc1-c1c[nH]c2ccccc12`, the growth in experiment [1] is 91.7%; in experiment [2] it was 98.4%; in experiment [3], 97%; in experiment [4], 89.4%; in [5], 94.4%; in experiment [6] it was 77.8%. For the same compound, the growth in experiment [7] was 59.5%; in [8], 66.9%; in [9], 31.1%; in [10], 95.4%.
Turning to `N/C(=N\C(N)=N\c1nc2ccccc2s1)c1ccc2ccccc2c1`, the growth was 69% in [1]; 104% in experiment [2]; 48.5% in [3]; 94.7% in experiment [4]; 47.9% in experiment [5]; 50.6% in experiment [6]. Further, the growth in [7] was 97.4%; in experiment [8], 93.4%; in experiment [9], -45.7% (active); in [10] it was 95.5%.
Regarding `CCCCCc1ccc(S(=O)(=O)Nc2cccc(-c3csc(NC(=O)CNCCN(C)C)n3)c2)cc1`, the growth was 26.5% in experiment [1]; 53.9% in experiment [2]; 87.5% in experiment [3]; 90.4% in experiment [4]; 69.4% in [5]; 64.7% in [6]. Besides, the growth in [7] is 73.2%; in experiment [8] it was 102%; in experiment [9] it was 33.2%; in [10], 90.6%.
For the compound `COc1cc(-c2nc(-c3ccccc3)[nH]c2-c2ccnc(NCCCNS(=O)(=O)c3cccc(F)c3)n2)ccc1Cl`, the growth in experiment [1] is 25.7%; in experiment [2] it was 23.1%; in [3], 77.4%; in experiment [4] it was 66.3%; in [5] it was 44.5%; in [6], 25.2%. Further, the growth was 34.2% in [7], 44.1% in [8], 35.5% in experiment [9] and 55% in [10].
With `Nc1cc(F)ccc1NC(=O)c1ccc(NC(=O)C/C=C/c2cccnc2)cc1`, the growth in experiment [1] was 29.5%; in experiment [2], 24.5%; in experiment [3] it was 51.3%; in experiment [4], 46.7%; in experiment [5], 34.1%; in experiment [6] it was 36.6%. Also, the growth in experiment [7] was 49.7%; in experiment [8] it was 42.1%; in experiment [9] it was 39.7%; in [10], 49.4%.
Take `CNC(=O)c1c(NC(=O)c2cccc(C(F)(F)F)c2F)sc2c1CCC(=O)C2`: the growth in [1] was 5.54% (active); in experiment [2], 9.35% (active); in experiment [3], 0.105% (active); in experiment [4], 16.5%; in experiment [5], 4.78% (active); in experiment [6], 14.9%. In addition, the growth in experiment [7] was -83.7% (active); in experiment [8] it was 7.56% (active); in experiment [9], 16%; in [10], 47.8%.
`Cc1cc(C)n(C(=O)c2sc(=S)n(-c3ccccc3)c2N=Nc2c(N)n[nH]c2N)n1`: the growth in experiment [1] is 108%; in [2], 103%; in experiment [3], 109%; in [4], 105%; in experiment [5], 104%; in experiment [6], 98.7%. For the same compound, the growth in experiment [7] was 103%; in experiment [8], 98.2%; in experiment [9], 101%; in [10] it was 106%.
With `CCCCCCCn1cc2c(N[C@H](C)c3ccccc3)ncnc2n1`, the growth in experiment [1] is 91.5%; in experiment [2] it was 113%; in experiment [3], 92.2%; in [4] it was 94.3%; in experiment [5], 102%; in experiment [6] it was 92.6%. Moreover, the growth was 109% in [7], 80.6% in experiment [8], 99.2% in experiment [9] and 108% in [10].
Regarding `CN(C)CCNC(=O)c1ccc(-c2nc3ccc4[nH]ncc4c3c3c2CCC3)cc1`, the growth in experiment [1] is 17.2%; in [2], 12.6%; in [3], 40.3%; in experiment [4], 9.44% (active); in experiment [5] it was 25.3%; in experiment [6], 3.49% (active). In addition, the growth in experiment [7] is 7.44% (active); in [8], 15.8%; in experiment [9] it was -61% (active); in [10] it was 21.9%.
Turning to `O=C(CSc1nc2ccccc2c(=O)n1-c1ccccc1)Nc1ccc(-c2nc3ccc([N+](=O)[O-])cc3[nH]2)cc1`, the growth in experiment [1] is 61.3%; in experiment [2], 79.3%; in [3], 82.5%; in [4], 81.8%; in [5], 87.6%; in experiment [6], 69.7%. Also, the growth was 91.4% in experiment [7], 51.9% in experiment [8], 37.8% in [9] and 82.6% in experiment [10].
With `NC(=O)c1cccc(C#CCNC[C@H]2C[C@@H](n3ccc4c(Cl)ncnc43)[C@H](O)[C@@H]2O)c1`, the growth in experiment [1] is 107%; in experiment [2], 105%; in experiment [3] it was 87.7%; in [4] it was 102%; in [5] it was 100%; in [6] it was 102%. Besides, the growth in [7] was 101%; in [8] it was 96.1%; in experiment [9] it was 101%; in experiment [10], 102%.
As for `O=C(CSc1nnc(-c2ccc(Cl)cc2)n1-c1ccccc1)Nc1ccc(Br)cc1`, the growth was 67% in experiment [1]; 21.3% in experiment [2]; -33.7% (active) in [3]; 35% in [4]; -51.8% (active) in [5]; 13.5% in experiment [6]. Besides, the growth in experiment [7] was 31.2%; in experiment [8], 20.2%; in experiment [9], -54.5% (active); in [10] it was 33.4%.
For `Clc1cccc(/C=N/Nc2nc(N/N=C/c3cccc(Cl)c3Cl)nc(N3CCCCC3)n2)c1Cl`, the growth in experiment [1] was 65.5%; in [2], 84.3%; in [3] it was 104%; in [4], 95.4%; in [5], 52.9%; in experiment [6], 70.1%. Besides, the growth in [7] was 94.2%; in experiment [8] it was 89.8%; in experiment [9], 68.3%; in [10], 97.7%.
Turning to `CS(=O)(=O)c1ccc(-n2cc(/C=N/O)c(-c3ccccc3)n2)cc1`, the growth in experiment [1] is 76.6%; in [2] it was 97.4%; in [3], 87.7%; in experiment [4], 71.2%; in experiment [5], 72.1%; in experiment [6], 71%. Further, the growth in experiment [7] was 21.2%; in experiment [8], 66.6%; in experiment [9] it was -79.5% (active); in experiment [10], 93.3%.
Regarding `O=C(NCCn1ccnc1)c1ccc(-c2nc3ccc4[nH]ncc4c3c3c2CCCC3)cc1`, the growth in experiment [1] was 97.5%; in [2] it was 88.4%; in experiment [3], 52.6%; in experiment [4], 55.6%; in [5], 58.6%; in [6], 47.6%. The growth in experiment [7] was 89.9%; in experiment [8], 28.8%; in experiment [9], 66.3%; in [10], 62.4%.
As to `COc1ccc(C(=O)c2c(N)c(C#N)cn2-c2ccccc2OC)cc1`, the growth is 26% in experiment [1]; 6.81% (active) in [2]; 29.3% in experiment [3]; 29.8% in [4]; 34.2% in [5]; 36.2% in experiment [6]. Moreover, the growth in [7] is 6.34% (active); in [8] it was 23.3%; in [9], 23.8%; in experiment [10], 59.2%.
Consider `FC(F)(F)c1cc(Nc2cccc(Oc3ccc(NC4=NCCN4)nc3)c2)ccc1Cl`, for which the growth in experiment [1] is -71.4% (active); in [2], 4.39% (active); in experiment [3], 10.7%; in experiment [4], 9.09% (active); in [5], -7.18% (active); in experiment [6], -36.5% (active). The growth is 4.94% (active) in [7], -45.5% (active) in [8], -94.8% (active) in experiment [9] and 29.4% in [10].
Take `Cc1ccc(-n2cc(/C=N/NC(=O)c3ccncc3)c(-c3ccc(S(C)(=O)=O)cc3)n2)cc1`: the growth in [1] was 37%; in experiment [2], 76.6%; in [3], 95.7%; in [4] it was 89.9%; in [5], 97.5%; in [6], 81.5%. Besides, the growth in experiment [7] is 94.5%; in experiment [8], 76.9%; in experiment [9], 74%; in experiment [10], 93.4%.
As for `COc1ccccc1N1CCN(C2=CC(=O)C(C)=C(C)C2=O)CC1`, the growth was 100% in [1]; 104% in experiment [2]; 102% in experiment [3]; 104% in experiment [4]; 98.1% in [5]; 95.9% in experiment [6]. Further, the growth is 99.4% in experiment [7], 99.5% in experiment [8], 94.8% in [9] and 119% in experiment [10].
On to `CC(=O)c1nnn(-c2c(C(=O)n3nc(C)cc3C)sc(=S)n2-c2ccccc2)c1C`, for which the growth in experiment [1] was 101%; in experiment [2], 114%; in experiment [3] it was 98.4%; in experiment [4] it was 99.1%; in experiment [5], 109%; in experiment [6], 98.2%. Further, the growth in experiment [7] is 100%; in experiment [8] it was 86.2%; in experiment [9], 98.8%; in experiment [10], 112%.
With `Cc1nn(-c2ccccc2)c2ncnc(N/N=C/c3ccccc3)c12`, the growth in experiment [1] was 85.4%; in experiment [2], 89.1%; in experiment [3] it was 82.9%; in [4] it was 84.4%; in experiment [5] it was 85%; in experiment [6], 85.2%. Further, the growth is 92.2% in [7], 90.6% in experiment [8], 105% in experiment [9] and 98.4% in experiment [10].
